Most compounds without a hit are left out; they make up all but 3.5% or so of the library.
BoNT-F LC inh – inhibitors of Botulinum neurotoxin F light chain protease; Multiplex microsphere protease cleavage assay, flow cytometry; inhibition, % at 10 µM; 0.22% of 360,000 active; in the data active = inhibition above about 35%, passing the limit was not always enough; inconclusive = no clear call, values can overlap the other calls; also: plate controls were buffer without enzyme for full effect and enzyme alone for no effect
Autofluor counter – counter-screen for toxin protease inhibitors: compound fluorescence. fluorescence intensity (concentration not given with the values). 3.1% of 360,000 active. AID 624483. compound autofluorescence counterscreen, microsphere flow cytometry; stronger effect = higher value; in the data active = fluorescence intensity above about 16000; inconclusive = no clear call, values can overlap the other calls
BoNT-A LC inh2 – inhibitors of Botulinum neurotoxin A light chain protease. 0.17% of 360,000 active. inhibition, % at 10 µM. multiplex microsphere protease substrate cleavage, flow cytometry. AID 588499; in the data active = inhibition above about 30%; inconclusive = no clear call, values can overlap the other calls; also: plate controls were buffer without enzyme for full effect and enzyme alone for no effect
Anthrax LF inh2 – blocks Bacillus anthracis lethal factor protease; P15917; multiplex microsphere protease cleavage assay, LF; inhibition, % at 10 µM; 0.12% of 360,000 active; in the data active = inhibition above about 30%; inconclusive = no clear call, values can overlap the other calls; also: plate controls were buffer without enzyme for full effect and enzyme alone for no effect
Target sequence (P15917 whole entry, looked up): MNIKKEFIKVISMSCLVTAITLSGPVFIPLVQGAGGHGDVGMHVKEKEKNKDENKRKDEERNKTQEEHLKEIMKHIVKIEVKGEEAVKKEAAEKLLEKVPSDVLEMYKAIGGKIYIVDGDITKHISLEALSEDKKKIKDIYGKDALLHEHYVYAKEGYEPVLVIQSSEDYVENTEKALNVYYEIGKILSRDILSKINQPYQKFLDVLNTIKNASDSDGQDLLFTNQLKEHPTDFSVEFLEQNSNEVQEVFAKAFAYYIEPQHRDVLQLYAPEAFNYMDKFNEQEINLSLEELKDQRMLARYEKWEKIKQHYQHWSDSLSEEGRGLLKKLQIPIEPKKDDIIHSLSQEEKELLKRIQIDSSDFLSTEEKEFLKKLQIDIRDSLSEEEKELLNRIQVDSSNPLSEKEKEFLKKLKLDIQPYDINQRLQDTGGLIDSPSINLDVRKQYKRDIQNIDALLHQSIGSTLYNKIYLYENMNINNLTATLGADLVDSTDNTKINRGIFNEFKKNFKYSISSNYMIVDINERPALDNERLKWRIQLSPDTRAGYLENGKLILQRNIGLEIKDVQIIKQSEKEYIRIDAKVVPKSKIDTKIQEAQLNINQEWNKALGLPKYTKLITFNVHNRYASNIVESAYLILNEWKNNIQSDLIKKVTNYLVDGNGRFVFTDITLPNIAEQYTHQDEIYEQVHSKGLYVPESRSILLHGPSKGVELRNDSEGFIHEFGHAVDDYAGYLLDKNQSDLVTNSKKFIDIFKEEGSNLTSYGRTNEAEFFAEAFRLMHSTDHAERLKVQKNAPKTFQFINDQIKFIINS
BoNTA LC inh 1 – inhibitors of Botulinum neurotoxin A light chain protease; multiplex microsphere protease assay, flow cytometry; 3% of 720 active; inhibition, % at 10 µM; shares compounds with BoNT-F LC inh; in the data active = inhibition above about 32%
BoNT-F LC CP1 – blocks botulinum neurotoxin F light chain protease; inhibition, % at 10 µM; multiplex microsphere protease cleavage assay, flow cytometry; 720 tested, under 10 active; shares compounds with BoNT-F LC inh
LF protease CP1 – blocks anthrax lethal factor protease | multiplex microsphere protease cleavage assay, LF | inhibition, % at 10 µM | 720 tested, under 10 active | shares compounds with BoNT-F LC inh | AID 602142
The depositor's hits bear a star; ? = inconclusive; · = no result shown. Unless noted, no rule for the calls is given here.

SMILES | BoNT-F LC inh | Autofluor counter | BoNT-A LC inh2 | Anthrax LF inh2 | BoNTA LC inh 1 | BoNT-F LC CP1 | LF protease CP1
CC(C)c1ccc(N)c(S(=O)(=O)O)c1 | 0 | 4034 | 0 | -4 | · | · | ·
Cn1cc(-c2nnnn2-c2ccc(Cl)cc2)c(C(F)(F)F)n1 | 1 | 23367* | 1 | -1 | · | · | ·
CC(C)OC(=O)CC1C(=O)NCCN1C(=S)NC(=O)c1ccccc1 (stereo not drawn) | 35* | 2567 | 2 | -3 | -1 | -4 | -5
CN(C)c1nc2n(c(=O)n1)CCS2 | -6 | 3435 | 0 | -3 | · | · | ·
COc1ccc(N2CC(C(=O)N[C@H](C(=O)NC(C)c3ccccc3)C(C)C)CC2=O)cc1 (stereo partly drawn) | 0 | 6461 | -1 | 0 | · | · | ·
CCc1ccc(NC(=O)CN(c2cccc(C)c2)S(C)(=O)=O)cc1 | -4 | 23603* | -1 | -2 | · | · | ·
CC1CCCCN1C/C=C/c1ccccc1[N+](=O)[O-] (stereo not drawn) | -1 | 23342* | -3 | 0 | · | · | ·
O=c1[nH]c(CSc2nnc(-c3ccccc3)n2-c2ccccc2)nc2ccccc12 | -8 | 2014 | 0 | 2 | · | · | ·
CC(=O)c1cnn(-c2c(Cl)cc(Cl)cc2Cl)c1C | 38* | 2937 | 0 | 6 | -2 | -2 | -4
CCCCC(=O)NCc1ccc2c(c1)cc(C)n2C | 17 | 10959 | 43* | 47* | 2 | -5 | -1
Cn1cnc2ncnc(Oc3ccc(Br)cc3)c21 | -7 | 4636 | -1 | -2 | · | · | ·
CSc1ccc(/C=C(\C(=O)O)c2ccc(S(=O)(=O)N3CCCC3)s2)cc1 | 12 | 2994 | 0 | 3 | · | · | ·
O=C(COC(=O)CCC(=O)c1ccc(F)cc1)NCc1ccccc1Cl | 2 | 4162 | 0 | -5 | · | · | ·
CCCSC1=C(C#N)C(c2ccccc2OCC)CC(=O)N1 (stereo not drawn) | -7 | 23587* | -3 | -2 | · | · | ·
CCC(CO)NC(=O)c1cc2c(s1)CCC2 (stereo not drawn) | -4 | 3242 | 1 | 0 | · | · | ·
O=C(c1nn2c(C(F)(F)F)cc(-c3cccs3)nc2c1Br)N1CCCc2ccccc21 | 18 | 2108 | 47* | 19 | 7 | -2 | 6
Cc1cccc(NC(=O)CN(C)S(=O)(=O)c2ccc(Br)cc2)n1 | -4 | 17225* | ? | -4 | · | · | ·
COc1cccc(-c2nc(-c3ccccc3)c3ccc(Cl)cc3n2)c1 | -5 | 4483 | -1 | -4 | · | · | ·
CCCNCc1cc(OC)c(OCC(=O)Nc2ccccc2)cc1Br | -9 | 4051 | -1 | -3 | · | · | ·
Cc1cc2ccccc2n1CCNC(=O)c1ccccc1 | ? | 1420 | ? | ? | 24 | -6 | 17
CCc1ccc(N(CC(=O)N2CCCC2)S(C)(=O)=O)cc1 | -1 | 3051 | 0 | 0 | · | · | ·
Cc1ccccc1NS(=O)(=O)c1cc(C(=O)NCc2ccco2)ccc1C | 10 | 7208 | 0 | 4 | · | · | ·
Cc1noc(C)c1S(=O)(=O)N(CC(=O)NC(C)c1ccccc1)c1ccc(C(C)C)cc1 (stereo not drawn) | -8 | 5958 | -2 | -3 | · | · | ·
CCOc1ccccc1NC(=O)c1ccccc1N(C)S(C)(=O)=O | -5 | 4808 | 0 | 0 | · | · | ·
CCn1c(SCC(=O)c2c[nH]c3ccccc23)nc2cc(S(=O)(=O)N3CCOCC3)ccc21 | -16 | 5805 | 49* | 18 | 15 | -11 | 10
SMILES | BoNT-F LC inh | Autofluor counter | BoNT-A LC inh2 | Anthrax LF inh2 | BoNTA LC inh 1 | BoNT-F LC CP1 | LF protease CP1
ONC(=Nc1ccc(Cl)cc1)c1ccc(Cl)cc1 | -4 | 24126* | -1 | -8 | · | · | ·
O=C(Cn1nnnc1CN1CCOCC1)N1CCC(c2cccc(Cl)c2)C1 (stereo not drawn) | 2 | 4261 | 0 | 6 | · | · | ·
Cc1cccc(C(C)(C)C)c1OCCOCCN1CCCC1 | 38* | 2192 | 4 | 0 | 1 | -2 | -2
CC1CCCN(S(=O)(=O)c2ccc3c(c2)c(=O)nc2ccccn23)C1 (stereo not drawn) | 10 | 3159 | -2 | -8 | · | · | ·
O=C(NC1CCCc2ccccc21)C1CCCC1 (stereo not drawn) | ? | 4522 | -8 | 33* | 0 | -2 | -4
CCN(CCCNC(=O)CN1C(=O)COc2ccccc21)c1ccccc1 | 21 | 5098 | 30* | 35* | 1 | -3 | -4
CCN(C(=O)Cn1c(Cl)nc2c1c(=O)n(C)c(=O)n2C)C1CCCCC1 | 0 | 3154 | -1 | -8 | · | · | ·
Cc1coc2cc3oc(=O)c(CC(=O)N[C@@H](CC(C)C)C(=O)O)c(C)c3cc12 | 16 | 3404 | -3 | -25 | · | · | ·
O=C(CN1CCN(Cc2ccccc2)C1=O)NCc1ccc(Cl)cc1 | -5 | 5174 | -1 | 0 | · | · | ·
CN(c1ccc(C(=O)N2CCN(Cc3ccc4c(c3)OCO4)CC2)cc1)S(=O)(=O)c1ccccc1 | 1 | 23288* | -1 | -3 | · | · | ·
CC(=O)NC(Cc1ccccc1)C(=O)NC1CCN(C(=O)NCc2ccccc2)CC1 (stereo not drawn) | 0 | 4616 | -1 | -1 | · | · | ·
O=C(Cc1ccccc1[N+](=O)[O-])NCC1(c2cccc3c2OCO3)OCCO1 | -5 | 3768 | 0 | -6 | · | · | ·
O=C(c1ccccc1)N1CCCC(C(=O)N2CCN(c3ccccc3)CC2)C1 (stereo not drawn) | ? | 3990 | -7 | 34* | 0 | -3 | -3
CCOC(=O)c1cnn(CCOC(=O)c2ccccc2)c1NC(=O)c1ccccc1 | 18 | 1870 | 2 | 9 | · | · | ·
O=C(O)C1CCCCC1C(=O)NCCCN1CCCC1=O (stereo not drawn) | 48* | 4270 | -3 | 0 | 0 | -5 | -3
CCCCC(=O)Nc1ccc(C(=O)NCCc2ccccc2)cc1 | -2 | 6283 | 0 | -3 | · | · | ·
O=C(O)CS(=O)(=O)CC(=O)NCc1cccc(C(F)(F)F)c1 | 50* | 2638 | 4 | 2 | 0 | -6 | -2
Cc1cc(C)cc(CC2CC(=O)N(c3ccc4c(c3)OCCO4)C2=O)c1 (stereo not drawn) | -3 | 6155 | -1 | 3 | · | · | ·
COc1ccc(CCNC(=O)COc2cc(=O)n(C)c3ccccc23)cc1OC | -3 | 2266 | 0 | -2 | · | · | ·
Cc1c(NC(=O)c2ccccc2N(C)S(=O)(=O)c2ccccc2)c(=O)n(-c2ccccc2)n1C | 48* | 6019 | 44* | -25 | 1 | 3 | -1
CCCCOc1ccc(C(=O)NCCCC(=O)N2CCCCC2)cc1 | -9 | 6659 | -2 | -7 | · | · | ·
Cn1cnnc1SCC(=O)Nc1ccc(S(N)(=O)=O)cc1 | 37* | 2989 | 1 | 34* | -1 | 0 | 0
c1ccc(N(c2ccccc2)c2nc(-n3ccnc3)nc(-n3ccnc3)n2)cc1 | -3 | 2985 | -1 | -3 | · | · | ·
